According to PubChem BioAssay (NCI):
About 83,000 compounds went through this panel and 20% of them were active in at least one assay; those are over-represented in the sample as a whole.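 For each line, cells grew in 96-well plates with the test compound present at a single concentration for 48 hours.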 Values without a mark were called inactive. Calls of active or inactive are those of the source. How the source made its calls: active means growth percent below 10; inactive means the rest.

Tests used:
Assay in all cases: NCI-60 one-dose screen, 48 h (100 = growth as untreated, 0 = no growth, -100 = all killed)
Settings in all cases: 10 µM unless noted
SR leukemia = test system: SR leukemia
RPMI-8226 leukemia = test system: RPMI-8226 leukemia
OVCAR-8 ovarian = test system: OVCAR-8 ovarian
OVCAR-5 ovarian = test system: OVCAR-5 ovarian
OVCAR-4 ovarian = test system: OVCAR-4 ovarian
SK-OV-3 ovarian = test system: SK-OV-3 ovarian
IGROV1 ovarian = test system: IGROV1 ovarian
OVCAR-3 ovarian = test system: OVCAR-3 ovarian
HS 578T breast = test system: HS 578T breast
NCI/ADR-RES ovarian = test system: NCI/ADR-RES ovarian
T-47D breast = test system: T-47D breast
BT-549 breast = test system: BT-549 breast
MDA-MB-435 melanoma = test system: MDA-MB-435 melanoma
SW-620 colon = test system: SW-620 colon
MCF7 breast = test system: MCF7 breast
HCC-2998 colon = test system: HCC-2998 colon
KM12 colon = test system: KM12 colon
HCT-116 colon = test system: HCT-116 colon

SMILES | growth (SR leukemia) | growth (RPMI-8226 leukemia) | growth (OVCAR-8 ovarian) | growth (OVCAR-5 ovarian) | growth (OVCAR-4 ovarian) | growth (SK-OV-3 ovarian) | growth (IGROV1 ovarian) | growth (OVCAR-3 ovarian) | growth (HS 578T breast) | growth (NCI/ADR-RES ovarian) | growth (T-47D breast) | growth (BT-549 breast) | growth (MDA-MB-435 melanoma) | growth (SW-620 colon) | growth (MCF7 breast) | growth (HCC-2998 colon) | growth (KM12 colon) | growth (HCT-116 colon)
O=C(Nc1ccncc1)C(=O)c1cn(S(=O)(=O)c2ccc(Oc3ccccc3)cc2)c2ccccc12 | 92.9% | 76.4% | 99.3% | 87.5% | 88.3% | 86.4% | 82.7% | 112% | 92% | 92.5% | 66.4% | 94.9% | 94.1% | 94.2% | 94.3% | 81.5% | 99.1% | –
CC1(C)C(=O)/C(=C\c2ccc(C(F)(F)F)cc2)C[C@]2(C)[C@H]3CC[C@@H]4[C@H]5[C@H](C(=O)/C=C/c6ccc(C(F)(F)F)cc6)CC[C@]5(CO)CC[C@@]4(C)[C@]3(C)CC[C@@H]12 | 82.2% | 88.6% | 79.6% | 107% | 96.6% | 110% | 92.4% | 97% | 95.8% | 99.1% | 76% | 95.8% | 101% | 98.3% | – | 101% | 99.2% | –
CCOC(=O)c1ccc2c(c1)c1c(C)c3cccnc3c(C)c1n2C | 16.1% | 62.8% | 46.2% | 69.3% | 62.7% | 84.1% | 24.1% | 69.8% | 85.2% | 48.4% | 44.9% | 79.5% | 73.4% | 34% | – | 86.9% | 61.4% | 23%
N#Cc1c(-c2ccccc2)cc(-c2ccccc2)n(CC(=O)NO)c1=O | 2.74% (active) | 23.2% | 67.7% | 69.3% | 50.6% | 107% | -61.4% (active) | 30% | 39.4% | 11.5% | 14.9% | 1.67% (active) | 49.8% | – | 21.9% | 86.5% | 41.2% | 40.7%
O=C1CS/C(=N\Nc2cc(=O)[nH]c3ccccc23)N1c1ccccc1 | 77.9% | 88.4% | 94% | 95.6% | 97% | 107% | 89.1% | 99.8% | 97.1% | 91.3% | 89.6% | 95.3% | 82.9% | 92.9% | – | 96% | 98.8% | –
Cn1cc(-c2cnc3ccc(NC(=O)Nc4ccc(F)c(Br)c4)cc3n2)cn1 | 34% | -34.1% (active) | 7.83% (active) | 51.2% | 10.7% | 44.7% | 32.8% | 28.2% | 37.4% | 12.4% | -38.1% (active) | 20.5% | 21.5% | 39.8% | 3.7% (active) | 49.2% | 12.7% | –
Cn1c2ccc(Br)cc2c2c3c(c4c5ccccc5[nH]c4c21)C(=O)N(O)C3=O | 0.179% (active) | -29.5% (active) | -27.2% (active) | -6.8% (active) | 3.5% (active) | -84.2% (active) | -79.4% (active) | -86.2% (active) | 1.47% (active) | 26.3% | -24.1% (active) | -85.2% (active) | -59.3% (active) | -12.2% (active) | – | -87.4% (active) | -65.8% (active) | -34.7% (active)
C=C[C@@H]1C[C@@H]2Cc3cc(F)ccc3N1O2 | 32% | 94.1% | 114% | 97% | 104% | 113% | 122% | 113% | 106% | 102% | 111% | 124% | 98.7% | 112% | – | 95.3% | 108% | 112%
Clc1cccc(-c2cc(-c3ccc4c(c3)OCCO4)[nH]n2)c1 | 29.3% [25 µM] | 21.4% [25 µM] | 38.2% [25 µM] | 37% [25 µM] | 68.3% [25 µM] | 45.6% [25 µM] | 39.9% [25 µM] | 12.8% [25 µM] | 47% [25 µM] | 3.35% [25 µM] (active) | 22% [25 µM] | 53.7% [25 µM] | -37.5% [25 µM] (active) | 27.5% [25 µM] | 15.6% [25 µM] | 58.1% [25 µM] | 25.7% [25 µM] | –
